A short description of assay [1]: qHTS assay to identify small molecule antagonists of the vitamin D receptor (VDR) signaling pathway - cell viability counter screen (AID 743225). Also: nearly all actives have a fitted effect of over 50% in size. In short, it runs like this:
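Cytotoxicity toward the VDR-bla HEK 293T line was scored by ATP-based CellTiter-Glo luminescence, read in the wells already used for the beta-lactamase readout after 16 h compound treatment under 3 nM 1-alpha,25-dihydroxyvitamin D3 stimulation.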
Background: qHTS replaces the single test concentration by a dilution series.

The nature of assay [2]: qHTS assay to identify small molecule agonists of the NFkB signaling pathway (AID 1159509; active = well fitted curve in the direction sought with a large enough effect in the signal ratio in the repeat runs, not every such curve was filed as active; the % refers to the signal ratio; also: series mostly up to about 61 µM). In short, it runs like this:
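Readout: FRET fluorescence, 405 nm excitation, 460/530 nm emission; beta-lactamase expression disrupts FRET. Cells: ME-180 stably carrying NF-kB-driven bla reporter. Compound exposure 5 hr, 37 C, 5% CO2.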

The nature of assay [3]: qHTS assay to identify small molecule agonists of the NFkB signaling pathway - cell viability counter screen (AID 1159515; calls by dose curve; also: series mostly up to about 61 µM; nearly all actives have a fitted effect of over 55% in size). In short, it runs like this:
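Plate 2,000 NFkB-bla ME-180 cells/well; incubate overnight. Add compounds, 5 hr at 37 C. Add FRET substrate, 1.5 hr RT. Add CellTiter-Glo, 30 min RT; read luminescence.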

Assay [4] in a line: qHTS assay to identify small molecule agonists of the endoplasmic reticulum stress response signaling pathway (AID 1159516; active = well fitted activation curve with a large enough effect in the signal ratio in the repeat runs, not every such curve was filed as active; the % refers to the signal ratio). In short, it runs like this:
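Beta-lactamase expression from the ER stress response element in HeLa reporter cells is quantified with the LiveBLAzer B/G FRET substrate, read at 405 nm excitation after 2 hr at room temperature, following 5 hr compound treatment at 37 C.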

The nature of assay [5]: qHTS assay to identify small molecule agonists of the endoplasmic reticulum stress response signaling pathway - cell viability counter screen (AID 1159517; calls by dose curve; also: series mostly up to about 61 µM; nearly all actives have a fitted effect of over 50% in size). In short, it runs like this: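 Cytotoxicity of test compounds toward ESRE-bla HeLa cells was assessed after 5 hr exposure. The luminescent CellTiter-Glo signal was measured 30 min after reagent addition.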
A short description of assay [6]: qHTS assay to identify small molecule antagonists of the retinoid-related orphan receptor gamma (ROR-gamma) signaling pathway - cell viability counter screen (AID 1159520). Also: nearly all actives have a fitted effect of over 50% in size. In short, it runs like this:
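Tet-on ROR gamma CHO cells (1,000/well) were plated 4 hr, given compounds in DMSO for 2 hr at 37 C, then induced with 1 uM final doxycycline for 16 hr. Viability was read as ATP by CellTiter-Glo luminescence after 30 min.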

Assay [7] can be described thus: qHTS assay to identify small molecule agonists of the AP-1 signaling pathway - cell viability counter screen (AID 1159525; calls by dose curve; also: nearly all actives have a fitted effect of over 55% in size). In short, it runs like this:
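Each titration point was normalised to DMSO and tetra n-octyl ammonium bromide controls. The read was Cell Titer Glo luminescence after 30 min at RT, following 5 h compound exposure of ME-180 AP-1-bla cells at 37 °C.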

Assay [8] can be described thus: qHTS assay to identify small molecule agonists of the AP-1 signaling pathway (AID 1159526; calls by dose curve).
Assay [9] addresses Retinoic acid receptor RXR-alpha (Homo sapiens) (UniProt P19793). Put plainly: qHTS assay to identify small molecule agonists of the RXR signaling pathway (AID 1159527; calls by dose curve; also: nearly all actives have a fitted effect of over 35% in size; also: potency is read from the fitted curve at half-maximal effect). In short, it runs like this:
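Reporter activation is measured as beta-lactamase activity via FRET substrate cleavage (emission 460/530 nm) in HEK 293T cells expressing an RXR-alpha-driven bla construct, following 16 hr compound exposure at 37 C.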

Assay [10] in a line: qHTS assay to identify small molecule antagonists of the retinoid acid receptor (RAR) signaling pathway - cell viability counter screen (AID 1159551). Also: nearly all actives have a fitted effect of over 35% in size. In short, it runs like this: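 Viability of C3RL4 cells is quantified from ATP by luminescence after 6 h treatment at 37 C with compounds and 1 uM retinol.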
Assay [11] in a line: qHTS assay to identify small molecule antagonists of the retinoic acid receptor (RAR) signaling pathway (AID 1159552; also: nearly all actives have a fitted effect of over 50% in size). In short, it runs like this:
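Overnight-plated C3RL4 reporter cells get compound, then retinol to 1 uM final; plates sit 6 hr at 37 C, 5% CO2. A luciferase reagent is added and light output recorded after 30 min at room temperature.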

The nature of assay [12]: qHTS assay to identify small molecule agonists of the retinoic acid receptor (RAR) signaling pathway (AID 1159553). In short, it runs like this: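 Compounds dissolved in DMSO were pinned onto C3RL4 cells seeded the previous day, and plates were held 6 hr at 37 C. RARE-driven luciferase output was then read by luminescence.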
A short description of assay [13]: qHTS assay to identify small molecule antagonists of the estrogen related receptor (ERR) signaling pathway from Tox21 library - cell viability counter screen (AID 1224834). Also: nearly all actives have a fitted effect of over 30% in size. In short, it runs like this: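 In this quantitative HTS format, ERR cells receive compounds in DMSO and are incubated for 17.5 h at 37 C. Live-cell protease activity is then detected with CellTiter-Fluor.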

Assay [14] in a line: qHTS assay to identify small molecule agonists of the RXR signaling pathway - cell viability counter screen (AID 1159529). In short, it runs like this: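 Tox21 10K compounds were tested for cytotoxicity against GeneBLAzer RXR-alpha HEK 293T cells grown in 2% charcoal-stripped FBS. Exposure lasted 16 hr at 37 C, 5% CO2; viability read by CellTiter-Glo luminescence.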

Results filed as inconclusive are left out. Values without a mark were called inactive. Calls of active or inactive are those of the source. Unless noted, calls follow the shape of the dose curve; as a rule, active = well fitted curve in the direction sought with a large enough effect in the repeat runs; inconclusive = weak or mixed curves; inactive = no such curve, though single readings can be large; an effect the other way counts as inactive or inconclusive.

Retinoic acid receptor RXR-alpha (Homo sapiens), sequence (P19793 whole entry, looked up): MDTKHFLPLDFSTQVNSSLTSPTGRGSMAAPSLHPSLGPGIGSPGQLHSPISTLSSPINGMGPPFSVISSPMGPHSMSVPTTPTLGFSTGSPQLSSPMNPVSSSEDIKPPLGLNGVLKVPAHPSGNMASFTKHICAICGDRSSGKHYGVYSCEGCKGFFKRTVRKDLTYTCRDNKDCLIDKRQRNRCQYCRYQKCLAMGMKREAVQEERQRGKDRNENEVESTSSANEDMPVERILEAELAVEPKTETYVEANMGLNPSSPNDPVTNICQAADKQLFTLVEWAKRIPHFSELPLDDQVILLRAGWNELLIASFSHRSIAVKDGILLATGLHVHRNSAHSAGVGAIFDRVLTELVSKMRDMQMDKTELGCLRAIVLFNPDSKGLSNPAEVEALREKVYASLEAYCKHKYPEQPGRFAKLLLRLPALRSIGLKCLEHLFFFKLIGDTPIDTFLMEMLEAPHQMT

Take `CC(C)(C)C1CCCCC1=O` (stereo unspecified): the Potency entry in [1], in assay [6], in assay [8], in [9], in assay [11] and in assay [12] was “inactive” in each case. Also, the molecule was called inactive in assay [2], in assay [3], in [4], in assay [5], in assay [7] and in assay [10].
As for `Cc1cn([C@@H]2O[C@H](CO)[C@@H](O)[C@@H]2F)c(=O)[nH]c1=O`, the Potency entry in [1], in assay [6], in assay [8], in assay [9], in [11] and in assay [12] was “inactive” in each case. Moreover, the Potency result in assay [13] is “inactive”. In addition, the result in assay [2], in assay [3], in assay [4], in assay [5], in assay [7] and in [10] was inactive.
Consider `CCCCNCCCC`, for which the Potency result in assay [1], in assay [6], in [8], in assay [9], in [11] and in assay [12] was “inactive” each time. The outcome in [2], in [3], in assay [4], in [5], in assay [7] and in assay [10] was inactive.
Take `COc1nc(C)nc(NC(=O)NS(=O)(=O)c2ccccc2OCCCl)n1`: the Potency entry in [1], in [6], in assay [8], in assay [9], in assay [11] and in assay [12] was “inactive” in each case. Besides, the result in assay [2], in assay [3], in [4], in assay [5], in assay [7] and in assay [10] was inactive.
As to `Nc1cccc(S(=O)(=O)O)c1`, the Potency result in [1], in assay [6], in [8], in assay [9], in assay [11] and in assay [12] was “inactive” in each case. Further, the Potency result in [13] is “inactive”. For the same molecule, the molecule was classed as inactive in assay [2], in assay [3], in assay [4], in [5], in assay [7] and in assay [10].
Take `Cc1cc(S(=O)(=O)O)c(N)cc1Cl`: the Potency result in assay [1], in assay [6], in assay [8], in [9], in assay [11] and in assay [12] was “inactive” in each case. Further, in [13], the Potency result is “inactive”. Further, the call in assay [2], in assay [3], in assay [4], in assay [5], in assay [7] and in assay [10] was inactive.
As to `CCN[C@H]1CN(CCCOC)S(=O)(=O)c2sc(S(N)(=O)=O)cc21`, the Potency entry in assay [1], in assay [6], in assay [8], in [9], in assay [14] and in assay [11] was “inactive” throughout. Besides, the Potency result in [12] and in assay [13] was “inactive” in each case. In addition, the result in assay [2], in assay [3], in [4], in [5] and in assay [10] was inactive.
`O=CCCc1ccccc1`: the Potency result in assay [1], in assay [6], in [8], in [14] and in assay [12] was “inactive” throughout. For the same molecule, the molecule was called inactive in [2], in [3], in assay [4], in [5], in assay [7] and in assay [10]. The Potency in [9] was 19.5 µM (active).
Consider `CN1C(=O)CC(c2ccccc2)C1=O` (stereo unspecified), for which the Potency entry in assay [1], in [6], in assay [8], in assay [9], in [14] and in [11] was “inactive” in each case. Further, the Potency entry in assay [12] and in [13] was “inactive” in each case. Moreover, the result in assay [2], in assay [3], in assay [4], in assay [5] and in [10] was inactive.
In the case of `NNS(=O)(=O)c1ccc(Oc2ccc(S(=O)(=O)NN)cc2)cc1`, the Potency result in assay [1], in assay [6], in assay [8], in assay [9], in assay [14] and in [11] was “inactive” each time. Moreover, the Potency entry in assay [12] and in [13] was “inactive” in each case. Further, the molecule was classed as inactive in assay [2], in assay [3], in assay [4], in assay [5] and in assay [10].

Source of the values: PubChem BioAssay (Tox21).
